HPGD block: HPGD (human) dehydrogenase inhibition; Potency, µM, without a hit: top-dose activity change, negative = inhibition, most hits filed as inhibitors; purified HPGD, NADH fluorescence kinetic, PGE2 substrate; P15428; AID 894; 4.3% of 150,000 active; note: potency is the fitted concentration of half-maximal effect
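20 nM HPGD preincubated 15 min at room temperature with compound in 50 mM Tris-HCl pH 8, 0.01% Tween 20. Started with 1 mM NAD+ and 30 uM prostaglandin E2; NADH fluorescence (360/450 nm) read 5 times over 30-s intervals, last minus first.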
ALDH1A1 inh: blocks purified human ALDH1A1 activity; 7.3% of 220,000 active; Purified ALDH1A1, NADH fluorescence, propionaldehyde substrate; Potency, µM (doses to about 75.3 µM), for inactives: at the highest dose activity, negative = inhibition, most hits filed as inhibitors;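 note: potency is the fitted concentration of half-maximal effect; plate controls were no enzyme wells and a reference inhibitor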
Target sequence (P00352 whole entry, looked up): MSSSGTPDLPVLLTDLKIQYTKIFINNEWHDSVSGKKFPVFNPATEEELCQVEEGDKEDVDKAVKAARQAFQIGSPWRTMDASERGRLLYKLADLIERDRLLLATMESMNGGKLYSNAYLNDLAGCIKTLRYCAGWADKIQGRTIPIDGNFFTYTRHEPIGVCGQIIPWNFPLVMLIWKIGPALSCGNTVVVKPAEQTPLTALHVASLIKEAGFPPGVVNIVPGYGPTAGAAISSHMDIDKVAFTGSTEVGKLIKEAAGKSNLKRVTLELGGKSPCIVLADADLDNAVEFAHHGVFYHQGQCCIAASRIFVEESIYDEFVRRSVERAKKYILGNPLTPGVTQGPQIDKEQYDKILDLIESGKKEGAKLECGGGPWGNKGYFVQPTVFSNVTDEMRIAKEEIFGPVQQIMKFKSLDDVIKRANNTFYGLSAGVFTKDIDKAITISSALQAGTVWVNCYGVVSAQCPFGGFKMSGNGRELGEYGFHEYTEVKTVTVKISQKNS
KinaseGlo FLuc: Kinase-Glo luciferase inhibition (counter-screen). Potency, µM (series often up to 38.3 µM), without a hit: top-dose activity change, negative = inhibition, hits mostly inhibitors. 0.28% of 200,000 active. Kinase-Glo luciferase, ATP luminescence, 8 min. Q27757. AID 1379; active = well fitted inhibition curve with a large enough effect; inconclusive = small, poorly fitted or top-dose-only effect; note: potency is the fitted concentration of half-maximal effect; nearly all actives have a fitted effect of over 60% in size
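Compounds were added to a substrate mix at pH 7.2 (50 mM imidazole, 10 uM ATP, within the enzyme's linear range), followed by Kinase-Glo detection reagent; luminescence was measured after 8 minutes at ambient temperature.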
PNC assembly inh: perinucleolar compartment assembly inhibition; PC3M PTB-GFP, PNC prevalence imaging, 16 h; hits give low values; activity change (PNC), negative = inhibition, % at 10 µM; 3.1% of 140,000 active;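 active = readout at or below -70, meaning at least 70% loss of cells showing the perinucleolar compartment, a nuclear body marking cancer cells; inconclusive = readout between -30 and a set limit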;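 note: plate controls were DMSO wells for no effect and camptothecin positive control wells for full effect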
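PC3M cells stably expressing PTB-GFP, 750–1000 cells/well, treated 16 h at 37 °C with compound (23 nl of library stock), in duplicate. After paraformaldehyde fixation and Hoechst stain, imaged at 20x; PNC prevalence scored by image analysis.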
Lamin A splicing: modulators of lamin A splicing | HeLa LMNA splicing GFP/RFP minigene ratio, 48 h | Potency, µM (titrated, usually from 46.1 µM), for inactives: at the top dose ratio change, negative = inhibition, actives largely listed as inhibitors | 0.01% of 200,000 active | AID 1487; active = well fitted inhibition curve with a large enough effect in the signal ratio, with a control signal flat, not every such curve was filed as active; inconclusive = small, poorly fitted or top-dose-only effect, or effect the other way, or a change in a side signal; the % refers to the signal ratio; note: potency is the fitted concentration of half-maximal effect
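Read-out is the ratio of GFP to DsRed2 object intensity, acquired by 488 nm laser-scanning cytometry on HeLa lamin A-EGFP minigene reporter cells. Compound incubation 48 hrs at 37 °C in Opti-MEM with 2% FBS; DMSO 0.5% final.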
IMPase cell inh: membrane-permeable compound that blocks inositol monophosphatase | CHO-M1 cells, IP1 accumulation, HTRF TR-FRET ratio | AID 901 | inhibition (IP1 accumulation), % at 46.1 µM | 120,000 tested, under 10 active | P97697; active = well fitted curve in the direction sought with a large enough effect in the signal ratio, not every such curve was filed as active; inconclusive = small, poorly fitted or top-dose-only effect, or a change in a side signal; inactive = no such curve, though single readings can be large or run the other way; the % refers to the signal ratio;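 note: cells stimulated with carbachol in lithium chloride buffer; plate controls were DMSO basal wells for no effect and reference inhibitor wells for full effect; higher means more IMPase inhibition seen as more IP1 and lower FRET ratio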
Target sequence (P97697 whole entry, looked up): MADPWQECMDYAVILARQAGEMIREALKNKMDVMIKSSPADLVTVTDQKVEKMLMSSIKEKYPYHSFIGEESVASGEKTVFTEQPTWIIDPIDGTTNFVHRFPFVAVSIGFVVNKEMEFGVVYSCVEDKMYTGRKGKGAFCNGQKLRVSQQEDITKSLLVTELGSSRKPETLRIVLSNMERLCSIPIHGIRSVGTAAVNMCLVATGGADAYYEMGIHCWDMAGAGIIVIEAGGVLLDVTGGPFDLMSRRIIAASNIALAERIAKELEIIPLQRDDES
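Seeded CHO-M1 cells were dosed with compound at up to 46 uM, stimulated with carbachol for 30 min, then lysed in IP-One detection reagents. Higher IP1 lowers the TR-FRET signal.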
The depositor's hits bear a star; ? = inconclusive; / = no result shown; [ ] = dose if it differs, or a comment. The list is not random: actives were taken first. Their share in the collection is about 10%. Unless noted, calls come from the whole dose curve; as a rule, active = well fitted inhibition curve with a large enough effect (not every such curve was filed as active); inconclusive = small, poorly fitted or top-dose-only effect, or another doubt; inactive = no such curve, though single readings can be large or run the other way. Unless noted, % is set by controls: 0 for no effect and ±100 for the full control effect.

SMILES	HPGD block	ALDH1A1 inh	KinaseGlo FLuc	PNC assembly inh	Lamin A splicing	IMPase cell inh
C=C1C(=O)OC2C[C@@]3(C)CCCC(C)C3=CC12 (stereo not given in full)	-9.4%	-11.1%	-0.1%	/	?	/
COC(=O)Cc1[nH]nc2c1C1(C(=O)N(Cc3ccccc3)c3ccccc31)C(C#N)=C(N)O2 (stereo not given)	-0.9%	20µM*	3.2%	54.8	18.8%	3.1
O=P(O)(O)OP(=O)(O)O	-3.3%	-0.6%[13.5 µM]	-5.8%[7.66 µM]	/	-4.9%	/
COc1ccc(CNC(=O)c2sc(=S)n(-c3ccc(OC)cc3)c2N)cc1	31.6µM*	18.9µM*	-3.3%	?	-6.9%	-5.6
CCCCCn1c(CN2CCN(c3cc(Cl)ccc3C)CC2)nc2c1c(=O)[nH]c(=O)n2C	-12.2%	14.1µM*	-4.7%	-15.9	?	7.2
COC(=O)[C@@]1(Cc2ccc(OC)cc2)[C@H]2c3cc(C(=O)N(C)C)n(Cc4ccc(C)o4)c3C[C@H]2CN1C(=O)c1ccccc1	25.1µM*	?	-5.7%	/	/	/
O=C(c1ccco1)N1CCN(C(=O)C(Sc2ccccc2)c2ccccc2)CC1 (stereo not given)	-10.7%	14.1µM*	-2.5%	?	-20.7%	-3.1
CC(c1ccccc1)N1CCN(C(=O)CCl)CC1 (stereo not given)	/	0.447µM*	4.4%	/	/	/
N#Cc1cc(C(=O)c2cc(Br)ccc2O)cn(C2CC2)c1=O	17.8µM*	14.1µM*	1.6%	-15.4	?	-1.2
O=S(=O)(c1ccccc1)c1nc(-c2ccco2)oc1NCCCn1ccnc1	-23.2%	25.1µM*	4.1%	-24.5	6.8%	-3.8
CN1CCN(C(=O)c2ccc3c(c2)OCCO3)CC1	15.8µM*	2.6%	0.0%	10.0	-3.3%	-8.1
CCN(CC)S(=O)(=O)c1ccc(NC2CCCc3ccccc32)nc1 (stereo not given)	-22.6%	2.9%	0.9%	-100.0*	?	8.7
Cc1cc([N+](=O)[O-])c(C)c(Br)c1C	-11.3%	-3.2%[13.5 µM]	0.4%[7.66 µM]	/	/	/
CCCOc1ccccc1C1CC(=O)NC2=C1C(=O)CCC2 (stereo not given)	-13.9%	-12.0%	2.0%	-27.1	?	?
COc1cccc(CNC(=O)N2CCc3c(sc4c3CCCC4)C2c2ccc(F)cc2)c1 (stereo not given)	/	/	/	/	-20.3%[46 µM]	/
Cc1cccc(C)c1N(CC(=O)Nc1cccc(N(C)S(C)(=O)=O)c1)S(C)(=O)=O	-14.2%	22.4µM*	2.6%	30.9	8.4%	-6.8
O=c1n(Cc2cc3c(cc2Cl)OCO3)c(=O)n2n1CC[C@H]1/C(=N\OC[C@@H](O)COCc3ccco3)[C@H]3O[C@@H]3[C@@H](O)[C@@H]12	/	-4.5%[13.5 µM]	/	/	/	/
CC(C)(C)C(=O)Nc1nc2c(s1)COc1ccccc1-2	-18.9%	-7.7%	3.2%	-10.8	?	5.2
S=C1NCN2CCN(CC2)CNC(=S)C(=S)NCN2CCN(CC2)CNC1=S	-17.6%	?	-8.1%[7.66 µM]	/	/	/
Cc1cccc(N2CCN(CC(O)COCc3cccs3)CC2)c1C (stereo not given)	/	-10.0%	/	-115.2*	-17.5%	-9.0
CCCCCCCC#Cc1ccccc1/C=N/S(=O)C(C)(C)C (stereo not given)	/	21.4%[13.5 µM]	/	/	/	/
CCOC(=O)N1CCN(C(=O)c2ccc3nc(N4CCC(C)CC4)sc3c2)CC1	?	?	1.0%	31.1	-2.4%	1.7
O=C(c1cc(Br)ccc1O)c1cc(Br)ccc1O	2.82µM*	-2.0%[13.5 µM]	-3.1%[7.66 µM]	/	/	/
Cc1ccc(CN2CCCn3nc(C(=O)NCc4cc(C)ccc4C)cc3C2=O)cc1	/	/	/	/	-18.6%[46 µM]	/
Cc1cccc(N(CC(=O)N/N=C/c2ccc(OCC(=O)NCc3ccco3)cc2)S(C)(=O)=O)c1C	25.1µM*	-13.2%	7.1%	?	6.6%	5.7
SMILES	HPGD block	ALDH1A1 inh	KinaseGlo FLuc	PNC assembly inh	Lamin A splicing	IMPase cell inh
CC(=O)OC[C@@H]1O[C@@H](O/N=C2/C[C@@H](O)[C@@H](O)[C@@H]3[C@H]4C(=O)N(c5ccc(F)cc5F)C(=O)[C@@H]4CC[C@@H]23)[C@H](OC(C)=O)[C@H](OC(C)=O)[C@@H]1OC(C)=O	/	-10.9%[13.5 µM]	/	/	/	/
O=C(CSc1nc2cc(Cl)ccc2c(=O)n1Cc1ccco1)Nc1ccc(S(=O)(=O)N2CCOCC2)cc1	-8.8%	7.94µM*	3.3%	41.8	7.5%	/
COc1cccc(CC2CC(=O)N(c3ccc4c(C)cc(=O)oc4c3)C2=O)c1 (stereo not given)	/	1.41µM*	1.5%	/	?	/
CCOC(=O)c1ccc(N2C(=O)C3CC=CCC3C2=O)cc1 (stereo not given)	-7.9%	-3.5%	-5.0%	60.3	-8.0%	2.3
COc1ccc(S(=O)(=O)n2nc(C)c(S(=O)(=O)N3CCCCC3)c2C)cc1	/	/	/	/	-5.6%[46 µM]	/
CC(C)(C)c1nnc2sc(SCC(=O)c3ccc(Cl)cc3)nn2c1=O	28.2µM*	4.47µM*	-0.3%	-10.7	?	-0.1
Cc1ccc(S(=O)(=O)N2CCN(Cc3ccccc3Cl)CC2)cc1	/	/	/	/	/	-3.6
CCSc1nnc2c(n1)OC(c1ccc(C)cc1)N(C(C)=O)c1ccccc1-2 (stereo not given)	/	/	/	/	/	10.3
CN1C(=O)N(C)C2=NNC=NC2(O)C1=O (stereo not given)	?	?	-3.6%	/	/	/
Cc1cc(O)c(C(C)C)cc1CN1CCCCC1	-2.9%	-2.2%[13.5 µM]	1.1%[7.66 µM]	/	/	/
COC(=O)c1ccc2c(=O)n(-c3ccccc3F)c(=S)[nH]c2c1	/	15.8µM*	1.3%	/	/	/
COC(=O)N[C@@H](c1cccc(C)c1)C(C(C)=O)C(=O)OC (stereo not given in full)	-10.9%	14.9%	-0.3%	/	/	/
CCOc1ccc2nc(/N=C/c3c(C)[nH]n(-c4ccc(C)cc4)c3=O)sc2c1	?	-6.0%	7.94µM*	-2.4	-7.0%	/
COCCn1c(=O)c(-c2cn(C)c3ccccc23)nc2cnc(N3CCNCC3)nc21	/	?	/	/	-6.7%	/
CCCCCOc1ccc(CSC(=N)N)cc1[N+](=O)[O-]	1.1%	-4.0%	-7.6%	?	?	2.5
CC(C)c1nn2c(=O)cc(COC(=O)c3ccccc3NC(=O)c3cccs3)nc2s1	/	/	/	/	-1.0%[46 µM]	/
Clc1cccc(OCCN2CCNCC2)c1	-1.8%	17.8µM*	1.0%	48.4	?	/
CCCCC(=O)Nc1ccc(N2CCN(C(=O)CC)CC2)cc1	-16.9%	-1.3%	1.4%	4.3	4.4%	10.0
COc1ccccc1CC(NC(C)=O)C(=O)NC1CCN(c2nnnn2-c2ccccc2)CC1 (stereo not given)	-11.8%	5.62µM*	-0.1%	-25.5	-4.4%	-3.6
COc1cccc(-c2coc3ccc(Br)cc3c2=O)c1	-5.3%	6.7%	0.6%	/	/	/
COc1cccc(Cn2c(=O)c(-c3cn(C)c4ccccc34)nc3cncnc32)c1	/	0.2%	/	/	?	/
COc1ccc(OC)c(S(=O)(=O)NCc2cn3c(C)csc3n2)c1	-9.2%	-1.2%	-0.4%	-11.8	0.8%	4.8
CCC(/C=C/C(C)C1CCC2C3CCC4=CC(=O)CC[C@@]4(C)C3CC[C@@]12C)C(C)C (stereo not given in full)	-11.2%	8.3%	1.9%	/	-5.4%	/
COc1ccccc1NS(=O)(=O)c1cc(NC(=O)c2ccncc2)ccc1N1CCOCC1	-24.2%	?	-1.7%	28.8	-7.8%	/
CCOC(=O)c1sc(NC(=O)C2C3C=CC(C3)C2C(=O)O)nc1C (stereo not given)	-15.9%	0.501µM*	-0.1%	-4.3	12.2%	4.2
CC(=O)CSCc1ccccn1	-7.4%	3.55µM*	-4.5%[7.66 µM]	/	/	/
COc1ccc2nc(NC(=O)C3CCCN(S(=O)(=O)c4cccc5nonc45)C3)sc2c1 (stereo not given)	-15.6%	-5.7%	2.9%	-100.0*	-2.1%	3.7
Fc1ccc(-c2ccnc(=S)[nH]2)cc1	17.8µM*	?	4.1%	33.2	-12.1%	2.6
